m-calpain inh – blocks pig calpain II enzyme activity; purified calpain II, fluorogenic peptide substrate, 30 min; inhibition, % at 16 µM; 0.37% of 220,000 active; AID 1236;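 active means inhibition above about 50%, limit read from the data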
MIN6 prolif – induces beta-cell replication in MIN6 cells; 0.29% of 330,000 active; proliferation, % at 10 µM; MIN6 cells proliferation, ATPlite luminescence, 48 h; cells starved in 0.2% serum; 100% = growth in 10% serum;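 active means compounds whose signal lies at least 3.5 SD above the mean of all wells on their plate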
aDG glyco up – alpha-DG glycosylation activation; Pro5-aDG cells, alpha-DG glycosylation AlphaScreen (IIH6); 0% Pro5, 100% B10-LARGE cell signal; activation, % at 10 µM; 0.22% of 360,000 active; AID 624168;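 active means activation of at least 8% versus controls, or a plate z-score of at least 8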;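 further: Pro5 are CHO cells carrying HIG-tagged alpha-DG that lacks glycosylation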
FAS-TE inh – FAS thioesterase (human) inhibition; P49327; recombinant FAS-TE, OMFH fluorogenic substrate, fluorescence endpoint; inhibition, % at 15 µM; 0.67% of 360,000 active; AID 602261;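 active means compounds whose normalised, plate-corrected inhibition of enzyme fluorescence in the single-dose primary screen is 50% or more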
H9c2 TAG inh – inhibitors of triacylglycerol accumulation; H9c2 cells, Nile Red lipid (TAG) fluorescence; cells loaded with 200 µM oleic acid; inhibition, % at 12.5 µM; 0.66% of 230,000 active;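 active means pattern-corrected inhibition of lipid staining of at least 50% with the nuclear-stain viability signal not falling by more than 50%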
H9c2 protect – modulators protecting cardiomyocytes from myocardial damage | H9c2 cardiomyocytes, H2O2 injury protection, ATPLite, 2 h | AID 588492 | protection from H2O2 cell death, % at 20 µM | 0.63% of 360,000 active;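 active means compounds giving at least 50% protection of heart cells from peroxide-induced death in the single-dose screen, raw or plate-pattern-corrected value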
Large screens that a line does not name were inactive. Only some compounds are listed: those with a hit (about 2.3% of all), similar ones and a draw of the others.

COc1ccc(Cl)cc1C(=O)NNC(=S)NC(=O)c1ccc(F)c(F)c1	none (no result: m-calpain inh, H9c2 TAG inh)
O=c1[nH]c(N2CCN(c3ccccc3)CC2)nc2c1CCCC2	H9c2 protect 55.2 (no result: H9c2 TAG inh)
CC(OC(=O)Cc1c[nH]c2ccccc12)C(=O)Nc1ccccc1[N+](=O)[O-] (centres undefined)	none (no result: m-calpain inh)
COc1cccc(/C=N/NC(=O)CSc2ccccc2C)c1O	H9c2 protect 53 (no result: H9c2 TAG inh)
COc1ccc(NS(=O)(=O)c2cc([N+](=O)[O-])ccc2NN=Cc2ccccc2OCC(=O)O)cc1	none (no result: m-calpain inh)
COc1cccc(/C=N/NC(=O)CNC(=O)c2cccs2)c1O	H9c2 protect 63
CC1CCN(S(=O)(=O)c2cccc(C(=O)NC3CCS(=O)(=O)C3)c2)CC1 (centres undefined)	none (no result: m-calpain inh, MIN6 prolif)
O=C(c1cc([N+](=O)[O-])ccc1N1CCCCC1)N1CCCC1	none
O=C(NN1C(=O)/C(=C/c2ccc(O)c(O)c2)SC1=S)c1ccccc1	H9c2 protect 65.0 (no result: m-calpain inh, H9c2 TAG inh)
O=C(Oc1c(Cl)cc(Cl)c2cccnc12)c1cccc([N+](=O)[O-])c1	none
COc1ccccc1C(=O)NNC(=O)c1cccc(Cl)c1	none (no result: H9c2 TAG inh)
c1ccc(N=Nc2ccc3cccccc2-3)cc1	H9c2 TAG inh 96.3 (no result: m-calpain inh)
Oc1ccc(CN2CCCc3ccccc32)c2cccnc12	H9c2 protect 55.7
Cc1nn(-c2ccccc2)c(C)c1/C=N/NC(=O)c1cc(-c2ccccc2)n[nH]1	H9c2 TAG inh 56, H9c2 protect 75
OC(c1ccc(F)cc1)c1nc(-c2ccoc2)cs1 (centres undefined)	none (no result: m-calpain inh, MIN6 prolif)
CCOC(=O)[C@H]1[C@H]2COc3ccc(Br)cc3[C@H]2N2C(=O)CNC(=O)[C@@]12C	none (no result: m-calpain inh)
O=C(c1[nH]c(C(F)(F)F)nc1-c1ccccc1)N1CCN(c2ccccn2)CC1	none (no result: m-calpain inh, MIN6 prolif, H9c2 TAG inh)
COc1cc(CNC(=O)CCn2nc(C)c3c(C)n(-c4ccccc4)nc3c2=O)cc(OC)c1OC	none (no result: m-calpain inh, H9c2 TAG inh)
C/C(=N\NC(=O)c1ccccc1-n1cccc1)c1ccccn1	H9c2 protect 69 (no result: m-calpain inh, MIN6 prolif)
O=c1cc(CSc2ccc([N+](=O)[O-])cc2)nc2sccn12	H9c2 protect 72
COc1ccccc1NC(=O)COc1ccc(C(=O)OCC(=O)NC(C)(C)C)cc1OC	H9c2 protect 59
CCCCOC(=O)c1nc(Cl)c(Cl)c(N)c1Cl	none (no result: H9c2 TAG inh)
Cc1[nH]c2ccccc2c1/C=N/NC(=O)c1cc(-c2ccccc2)n[nH]1	H9c2 protect 55
COc1ccccc1CNC(=O)/C=C/c1ccc(Br)o1	H9c2 TAG inh 51.3
COc1ccc(N(C)S(=O)(=O)c2cccc(C(=O)NCC3CCCCC3)c2)cc1	m-calpain inh 55 (no result: MIN6 prolif)
O=C(N/C(=C/c1cccc(Br)c1)C(=O)N1CCOCC1)c1ccco1	none (no result: m-calpain inh, MIN6 prolif)
CC(=O)Nc1ccc(NC(=O)Cc2ccc(S(=O)(=O)N3CCCCC3)s2)cc1	m-calpain inh 77
NS(=O)(=O)c1ccc(-c2ccc(/C=N/Nc3ccc(C(=O)O)cc3)o2)cc1	none
CCN1CCCC1CNC(=O)c1cc2c(-c3ccc(Cl)cc3)nn(C)c2s1 (centres undefined)	H9c2 TAG inh 52.7
O=C(NC(Cc1c[nH]c2ccccc12)C(=O)Nc1ccc(OC(F)(F)F)cc1)c1cccs1 (centres undefined)	none (no result: H9c2 TAG inh)
O=C(COc1ccccc1C(=O)N/N=C\c1ccc(O)c(O)c1)N/N=C/c1ccc(O)c(O)c1	H9c2 protect 54
Fc1ccc(-[n+]2nc(Nc3ccccc3)sc2-c2c3ccccc3cc3ccccc23)cc1	none (no result: m-calpain inh, H9c2 TAG inh)
COc1ccc(NC(=O)N[C@H]2CC[C@@H](CC(=O)NC3CCC3)O[C@@H]2CO)cc1	none (no result: m-calpain inh, MIN6 prolif, FAS-TE inh, H9c2 TAG inh, H9c2 protect)
O=C(Nc1ccc(Br)cc1)c1cccc(OC(=S)N2CCOCC2)c1	none (no result: m-calpain inh, H9c2 TAG inh)
CN(C)CCNS(=O)(=O)c1ccc(N2CCN(c3ccc(F)cc3)CC2)c([N+](=O)[O-])c1	aDG glyco up 9.1 (no result: H9c2 TAG inh)
Cc1ccc(C)c(N(CC(=O)NC(C)(C)C)C(=O)CCC(=O)Nc2nccs2)c1	none (no result: m-calpain inh)
COc1ccc(NC(=O)CN2C(=O)/C(=C3\SC(=S)N(C4CCS(=O)(=O)C4)C3=O)c3ccccc32)cc1 (centres undefined)	m-calpain inh 56
CCOc1cc(Br)c(Br)c(C=Nc2ccc(NC(C)=O)cc2)c1O	H9c2 protect 94 (no result: H9c2 TAG inh)

Screening results: PubChem BioAssay, several laboratories
